Source: PubChem BioAssay (NCATS)
Inconclusive results are not listed. Calls of active or inactive are those of the source. Unless noted, calls follow the shape of the full dose curve.

Tested on: not listed separately
Test: qHTS for Inhibitors of the Functional Ribonucleoprotein Complex (vRNP) of Lymphocytic Choriomeningitis Arenaviruses (LCMV): Viability assay - alamar blue signal for LCMV Primary Screen (AID 1347085; calls by dose curve; tested in HEK293 reporter line; also: nearly all actives have a fitted effect of over 80% in size)
Settings: alamar blue viability counter-screen, LCMV vRNP screen cells; series mostly up to 57.5 µM; activity change, negative = lower viability: at the top concentration
% is scaled to controls: 0 for no effect and ±100 for the full control effect; potency is read from the fitted curve at half-maximal effect.

| SMILES | activity change, negative = lower viability | Potency |
| --- | --- | --- |
| O=C(O)c1cccc(C(=O)O)n1 | 17.8% [at 115 µM] (inactive) |  |
| CCN1C[C@]2(CO)CC[C@H](OC)[C@@]34C5C[C@H]6[C@H](OC)C5[C@](O)(C[C@H]6OC)[C@@](O)(C(OC)C23)[C@@H]14 (some centres undefined) | -2.78% (inactive) |  |
| C#C[C@]1(O)CC[C@H]2[C@@H]3CCC4=Cc5oncc5CC4(C)[C@H]3CCC21C (some centres undefined) | -31.6% (inactive) |  |
| CCC(=O)OCC(=O)[C@@]1(OC(=O)CC)[C@@H](C)C[C@@H]2[C@H]3CCC4=CC(=O)C=C[C@]4(C)[C@@]3(F)[C@@H](O)C[C@@]21C | -10.4% (inactive) |  |
| C[C@@H](Cc1cc2c(c(C(N)=O)c1)N(CCCO)CC2)NCCOc1ccccc1OCC(F)(F)F | -15.8% (inactive) |  |
| Cc1cc(O)c2c(c1O)C(=O)C(O)=C(O)C2=O | -13.8% (inactive) |  |
| CC12CCC(=O)C=C1CCC1C2CCC2(C)C(C(=O)CO)CC(O)C12 (centres undefined) | 1.34% (inactive) |  |
| CCN1CCC(n2cc(CNc3cc(Cl)c4ncc(C#N)c(Nc5ccc(F)c(Cl)c5)c4c3)nn2)CC1 | 4.58% (inactive) |  |
| CCC(C)c1nccnc1OC (centres undefined) | -1.58% [at 115 µM] (inactive) |  |
| C[C@@H]1CC2OC(=O)[C@@]3(C)C(=O)CC[C@@](C)(C23)[C@@]1(O)CCc1ccoc1 (some centres undefined) | 15% (inactive) |  |
| COC(=O)[C@@H]1CC2=CC(=O)CC[C@]2(C)[C@@]23O[C@@H]2C[C@@]2(C)[C@H](CC[C@@]24CCC(=O)O4)[C@@H]13 | 2.7% (inactive) |  |
| CNC(=O)c1nn(C)c2c1C(C)(C)Cc1cnc(Nc3ccc(N4CCN(C)CC4)cc3)nc1-2 |  | 3850 nM (active) |
| C=C1C[C@H](O)[C@@H]2[C@H](OC(=O)[C@H]2C)[C@H]2[C@H](C)[C@@H](O)C[C@@H]12 | 7.86% (inactive) |  |
| CC1(C)CCC[C@]2(C)[C@H]3CCO[C@]3(C)CC[C@@H]12 | 17.8% [at 115 µM] (inactive) |  |
| O=c1c(O)c(-c2ccc(O[C@@H]3O[C@H](CO)[C@@H](O)[C@H](O)[C@H]3O)c(O)c2)oc2cc(O)cc(O)c12 | 16.8% (inactive) |  |
| CC1=CCC2C(C1)C2(C)C (centres undefined) | 3.89% [at 115 µM] (inactive) |  |
| O=C(O)c1ccco1 | 11.8% [at 115 µM] (inactive) |  |
| CCCCCCCCCCCCCCCCCCCCCCCCCCCCCC | 1.79% (inactive) |  |
| CCCCc1nc2ccccc2[nH]1 | -15.1% (inactive) |  |
| CC/C=C\CCCCCO | 5.12% (inactive) |  |
| Cc1nc2n(c(=O)c1CCN1CCC(c3noc4cc(F)ccc34)CC1)CCCC2O (centres undefined) | 21.9% (inactive) |  |

Target: Nucleoprotein (Lymphocytic choriomeningitis virus (strain Armstrong)) (UniProt P09992)
Sequence (P09992 whole entry, looked up): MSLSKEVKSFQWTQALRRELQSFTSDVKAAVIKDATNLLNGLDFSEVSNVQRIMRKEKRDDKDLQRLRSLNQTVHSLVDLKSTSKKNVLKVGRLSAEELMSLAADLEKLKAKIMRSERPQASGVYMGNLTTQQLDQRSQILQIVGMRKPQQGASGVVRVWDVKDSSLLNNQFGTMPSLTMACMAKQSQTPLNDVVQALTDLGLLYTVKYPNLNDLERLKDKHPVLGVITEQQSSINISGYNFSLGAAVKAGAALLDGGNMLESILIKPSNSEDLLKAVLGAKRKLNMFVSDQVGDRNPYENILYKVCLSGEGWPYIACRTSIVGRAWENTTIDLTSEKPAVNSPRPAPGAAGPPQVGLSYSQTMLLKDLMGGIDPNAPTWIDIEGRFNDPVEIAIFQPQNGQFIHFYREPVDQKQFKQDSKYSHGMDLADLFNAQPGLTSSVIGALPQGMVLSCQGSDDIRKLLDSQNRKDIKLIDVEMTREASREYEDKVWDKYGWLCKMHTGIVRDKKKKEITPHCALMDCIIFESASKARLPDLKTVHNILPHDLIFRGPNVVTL
Test: qHTS for Inhibitors of the Functional Ribonucleoprotein Complex (vRNP) of Lymphocytic Choriomeningitis Arenaviruses (LCMV): LCMV Primary Screen - GLuc reporter signal (AID 1347086); also: nearly all actives have a fitted effect of over 70% in size
Settings: LCMV minigenome vRNP cell assay, Gaussia luciferase reporter; series mostly up to 57.5 µM; activity change, negative = inhibition: at the top concentration

| SMILES | activity change, negative = inhibition | Potency |
| --- | --- | --- |
| C[C@]12O[C@H](C[C@@]1(O)C(=O)O)n1c3ccccc3c3c4c(c5c6ccccc6n2c5c31)CNC4=O | 25.9% [at 5.82 µM] (inactive) |  |
| CC(C)=CCC/C(C)=C/CC/C(C)=C/CCC1(C)CCc2cc(O)ccc2O1 (centres undefined) | -1.18% (inactive) |  |
| C=O | -5.07% [at 115 µM] (inactive) |  |
| CC(C)(O)c1cc2nc(-c3cnc(N)nc3)nc(N3CCOCC3)c2s1 |  | 611 nM (active) |
| O=C1C=CC[C@H](/C=C/C[C@@H](O)C[C@H](O)CCc2ccccc2)O1 | -30.3% (inactive) |  |
| O=C1CCCCCCCCCCCCCCO1 | 25.7% [at 115 µM] (inactive) |  |
| NC(=O)NCCCC(=O)O | -1.26% (inactive) |  |
| COc1cc2c(=O)c(-c3ccc(O)cc3)coc2cc1OC1OC(CO)C(O)C(O)C1O (centres undefined) | 13.7% (inactive) |  |
| CNc1nc(-c2ccc3c(N)n[nH]c3c2)cc(N2C[C@@H](C(=O)NC3CCCCC3)CC[C@@H]2C)n1 | -31.4% (inactive) |  |
| COC(=O)c1ccc(N2CC3CNC(=O)C2(C(=O)OC)N3C)cc1 (centres undefined) | 30.7% (inactive) |  |
| CCCC1CCC(=O)O1 (centres undefined) | 13.2% [at 115 µM] (inactive) |  |
| O=C(O)CCCCCCCCCC(=O)O | -6.86% [at 115 µM] (inactive) |  |
| Cn1cc(C=C2C(=O)Nc3cccnc32)c2ccccc21 | 31.8% (inactive) |  |
| CC1OC(Oc2ccc3ccc(=O)oc3c2-c2c(O)ccc3cc(Oc4ccc5ccc(=O)oc5c4)c(=O)oc23)C(O)C(O)C1O (centres undefined) | -15.8% (inactive) |  |
| CCCCCCCCCCCCCCCCCC(=O)NCC(COP(=O)([O-])OCC[N+](C)(C)C)OCC (centres undefined) | 13.6% (inactive) |  |
| COc1ccc2c(c1)c(=O)cc(-c1ccccc1)n2C | 13.3% (inactive) |  |
| C[C@H]1CCC2[C@](C)(CO)[C@@H](O)CC[C@]2(C)[C@@]12CCC(CO)(CCO)O2 (some centres undefined) | 26.2% (inactive) |  |
| CCCCC[C@H](O)C=C[C@H]1[C@H](O)CC(=O)[C@H]1CCCCCCC(=O)O | -0.077% (inactive) |  |
| O=C(O)c1cccc(C(=O)O)n1 | 11.9% [at 115 µM] (inactive) |  |
| CCN1C[C@]2(CO)CC[C@H](OC)[C@@]34C5C[C@H]6[C@H](OC)C5[C@](O)(C[C@H]6OC)[C@@](O)(C(OC)C23)[C@@H]14 (some centres undefined) | 1.18% (inactive) |  |
| C#C[C@]1(O)CC[C@H]2[C@@H]3CCC4=Cc5oncc5CC4(C)[C@H]3CCC21C (some centres undefined) | -37.2% (inactive) |  |
| CCC(=O)OCC(=O)[C@@]1(OC(=O)CC)[C@@H](C)C[C@@H]2[C@H]3CCC4=CC(=O)C=C[C@]4(C)[C@@]3(F)[C@@H](O)C[C@@]21C | 6.66% (inactive) |  |
| C[C@@H](Cc1cc2c(c(C(N)=O)c1)N(CCCO)CC2)NCCOc1ccccc1OCC(F)(F)F | -23.6% (inactive) |  |
